Our source for the inhibition values is PubChem BioAssay AID588674 (Broad Institute, 2011).

The whole screen tested about 360,000 compounds, of which about 1,800 (0.5%) were called active.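 The calls were made as follows: active = mean inhibition of at least 75% with every replicate also reaching 75%; inconclusive = mean inhibition at least 75% but some replicate below; inactive = mean inhibition below 75%.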 Many of the other results were omitted from the sample, so actives are more common in it than they were.

A short description of this assay: reduction of Shn3 3'UTR firefly luciferase signal, primary screen, Schnurri-3 inhibitor project, cell-based, Clone20 osteoblasts, set 2 (AID 588674).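 Also: 0% = median of neutral control wells and 100% = pilot-screen positive control compound.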 As to conditions: Clone20 osteoblast Shn3 3'UTR firefly luciferase, 24 h; at 12.5 µM; active compounds read high.
As for `CCOc1ccc(N(C)S(=O)(=O)c2cnc[nH]2)cc1`, the inhibition (commonly the drop in the measured response relative to a control, in per cent) is 14% (inactive).
Under `Cc1noc(COc2ccccc2OCc2onc(C)c2Cl)c1Cl` stands 9.9% (inactive); under `CCCN(CCC)CCNC(=O)c1cc2c(C)nc3ccccc3c2o1`, 24.7% (inactive); under `O=C(Nc1ccccc1Cl)/C(Cl)=C(\Cl)S(=O)c1ccccc1` (centres undefined), 97.6% (active).
As for `O=C(CCl)Nc1cccc(CP(=O)(c2ccccc2)c2ccccc2)c1`, the inhibition is -0.336% (inactive).
Under `O=S1(=O)CC(N2CCN(c3ccccn3)CC2)CN1Cc1ccc(F)cc1` (centres undefined) stands 11.2% (inactive); under `COc1ccc(CCNc2cc(N3CCN(C(=O)c4ccccc4OC)CC3)ccc2[N+](=O)[O-])cc1OC`, 88.7% (active).
For the molecule `CC(=O)N1CCOc2ccc(S(=O)(=O)N3CCN(c4cccc(C(F)(F)F)c4)CC3)cc21`, the inhibition was 40.6% (inactive).
With `O=C(CCCCCn1c(=S)[nH]c2cc3c(cc2c1=O)OCO3)N1CCN(c2ccc(F)cc2)CC1` the figure was 8.75% (inactive); with `COc1ccccc1NC(=O)CSc1nnc(Cc2cccn2C)n1-c1ccc(F)cc1`, 17% (inactive).
Under `Cc1ccc(C(=O)CN2C(=O)NC3(CCOc4ccccc43)C2=O)s1` (centres undefined) stands -11.6% (inactive).
With `COc1ccc(OC)c(Nc2nc(-c3ccc(O)c(O)c3)cs2)c1` the figure was 97.4% (active); with `Cn1c(CCNS(=O)(=O)c2ccc(F)cc2)nnc1SCc1cccnc1`, -8.53% (inactive); with `O=C(CSc1cccc2cccnc12)N/N=C/c1cccnc1`, 20.8% (inactive).
In the case of `NS(=O)(=O)c1ccc(CNC(=S)NC(=O)c2ccco2)cc1`, the inhibition was 93.5% (active).
Under `O=C(CSc1ncnc2c1nnn2Cc1ccc(F)cc1)NC1CCCC1` stands -2.06% (inactive); under `O=C(CSc1nnnn1-c1ccccc1)NCc1ccco1`, 4.12% (inactive); under `O=C(CSc1nc(O)c(Cc2ccccc2)c(=O)[nH]1)Nc1nc2c(s1)CCCC2`, 8.82% (inactive).
Under `Cc1ccccc1NC(=O)Cc1nc(COC(=O)C(C)(C)Oc2ccc(Cl)cc2)cs1` stands -2.77% (inactive).
With `CC(=NNC(=S)N1CCCCCC1)c1ccccn1` the figure was 95.3% (active).
With `CCn1c(NCCc2ccc(OC)c(OC)c2)nc2c1c(=O)n(C)c(=O)n2C`, the inhibition is 63.1% (inactive).
Under `NC(c1ccccc1)c1csc(NC(=O)Nc2cccc(C(F)(F)F)c2)n1` (centres undefined) stands 23% (inactive).
Under `Fc1cccc2ncnc(OCc3ccccc3)c12` stands 18% (inactive).
With `Cc1c(CC(=O)NCC(=O)NCC(=O)O)c(=O)oc2cc3oc4c(c3cc12)CCCC4` the figure was -25.9% (inactive); with `C[C@H](C(=O)CC(=O)OC(C)(C)C)[C@H](O)c1ccc(C(F)(F)F)cc1`, -13.2% (inactive).
For the molecule `Cc1ccccc1C(=O)N1CCN(c2ccc(NC(=O)c3cccs3)cc2)CC1`, the inhibition is 23.5% (inactive).
With `O=C(c1ccccc1)N1CCN(c2ccc([N+](=O)[O-])c(NCc3ccco3)c2)CC1` the figure was 27.6% (inactive); with `O=[N+]([O-])c1c(NCCO)cc(Sc2nc3ccccc3s2)c2nonc12`, 93.7% (active); with `COC(=O)c1sccc1-n1cccc1C(=O)C(=O)N1CCCCC1`, 2.95% (inactive).
Under `CCOC(=O)c1cc(-c2ccccc2C)n(Cc2cc(C)no2)n1` stands 4.57% (inactive); under `O=c1c2ccccc2ncn1/N=C/c1ccccc1`, -28% (inactive); under `S=C(NN=Cc1ccccn1)Nc1ccccn1`, 67.3% (inactive).
As for `Cn1c(=O)c2c(ncn2CC(COCc2ccccc2Cl)OCc2ccccc2Cl)n(C)c1=O` (centres undefined), the inhibition is 13% (inactive).
For the molecule `O=C(NN=Cc1ccc2c(c1)CCC2)c1ccccc1O`, the inhibition is -68.8% (inactive).
Under `COC(=O)CN1C(=O)C(C)(C)Oc2ccc(C(=O)Nc3cccc(OC)c3)cc21` stands 3.92% (inactive).
With `CCOc1cc(/C=N/Nc2cc(C)nc3ccc(C)cc23)ccc1O` the figure was -7.54% (inactive); with `CC(CN1CCCCC1)OC(=O)c1ccccc1Cl` (centres undefined), -3.13% (inactive).
Consider `CN(C)C(=O)CCc1ccc2c3c([nH]c2c1)[C@]1(C)[C@@H](C(=O)N2CCOCC2)C[C@H](CC(=O)NCCc2ccccn2)C(=O)N1CC3`, for which the inhibition was -11.8% (inactive).
Take `Cc1noc(C)c1S(=O)(=O)N(C)C[C@H]1Oc2c(NC(=O)Nc3ccc4c(c3)OCO4)cccc2C(=O)N([C@H](C)CO)C[C@@H]1C`: the inhibition was 17.8% (inactive).
With `Cc1ccc(/C=N/NC(=O)C2=NNC(c3ccccc3)(c3ccccc3)C2)c(O)c1` the figure was 88.2% (active).
For the molecule `N#Cc1ccc(S(=O)(=O)NCC(=O)OCC(=O)NCCc2ccccc2)cc1`, the inhibition was 1.43% (inactive).
Under `Cc1ccc(NC(=S)N2CCCC(c3ccccc3)=N2)cc1` stands 20.9% (inactive).
With `CC(=O)Nc1ccc(C=CC(=O)c2ccc([N+](=O)[O-])cc2)cc1` the figure was 9.91% (inactive); with `C/C=C(/C)C(=O)O[C@@H]1c2cc3c(c4c2[C@@]2(CO4)C(=O)C(OC)=C(OC)C=C2C[C@@H](C)[C@H]1C)OCO3`, -16.2% (inactive).
Under `Cc1cc(-c2n[nH]c(=S)n2/N=C/C(Br)=C/c2ccccc2)n[nH]1` stands 90.7% (active); under `COc1ccc(C(=O)NC2CCCc3c2cnn3-c2cccc(C)c2C)c(OC)n1` (centres undefined), 84.1% (inactive); under `CNS(=O)(=O)c1cccc(C(=O)OCCCC(=O)c2ccccc2)c1`, 41.8% (inactive).
For `COCCN(CCOC)c1nc(N)c2c(N)nc3c(c2c1C#N)CC(=O)N3Cc1ccc(Cl)cc1`, the inhibition is -5.44% (inactive).
With `COC(=O)C1CCN(C(=O)NC2CC(=O)N(c3ccc4c(c3)OCCO4)C2)CC1` (centres undefined) the figure was -6.55% (inactive).
Under `Cc1cc(C)nc(S/C=C/C(=O)c2ccccc2)n1` stands 95.6% (active); under `Cc1ccc(-c2nn(-c3ccc(F)cc3)cc2C(=O)NCC(c2cccs2)N2CCOCC2)cc1` (centres undefined), 13.6% (inactive); under `Cc1cccc2sc(N(CCCN(C)C)C(=O)CCS(=O)(=O)c3ccccc3)nc12`, 70.2% (inactive).
Consider `Cc1cccc(-n2ncc3c(=O)[nH]c(SCC(=O)Nc4cc(C)on4)nc32)c1`, for which the inhibition is -22.6% (inactive).
Under `CCCCCCNC(=O)O[C@H]1CN(C(=O)OC(C)C)N(C(=O)OC(C)C)[C@@H]2CN(S(=O)(=O)c3ccc(C)cc3)C[C@]12O` stands -14.9% (inactive); under `COc1cc(SC)ccc1C(=O)Nc1nc(C)cs1`, 86.2% (active); under `COc1ccc(CNc2nccs2)cc1`, -11% (inactive).
In the case of `CC(=O)/C(=N\Nc1ccc(Cl)cc1Cl)Sc1cccc2cccnc12`, the inhibition was 93% (active).
With `CC1(C(=O)NS(=O)(=O)Cc2cccc(Cl)c2)CCN1C(=O)Cc1ccc(Cl)cc1Cl` (centres undefined) the figure was 18.9% (inactive); with `CC12CCC(=O)C=C1CCC1C2C(O)CC2(C)C1CCC2(O)C(O)CO` (centres undefined), 4.53% (inactive).
